Bioassay records as filed in PubChem.
RecA intein inh = Mtb RecA intein splicing inhibitors, primary screen, biochemical, fluorescence, HTS | 290,000 compounds, 0.75% hits | Protein RecA (Mycobacterium tuberculosis (strain ATCC 25618 / H37Rv)), P9WHJ3 | inhibition, % (no concentration beside the values) | cell-free RecA intein splicing; in the data active = inhibition above about 30%; inconclusive = no clear call, values can overlap the other calls
Target sequence (P9WHJ3 whole entry, looked up): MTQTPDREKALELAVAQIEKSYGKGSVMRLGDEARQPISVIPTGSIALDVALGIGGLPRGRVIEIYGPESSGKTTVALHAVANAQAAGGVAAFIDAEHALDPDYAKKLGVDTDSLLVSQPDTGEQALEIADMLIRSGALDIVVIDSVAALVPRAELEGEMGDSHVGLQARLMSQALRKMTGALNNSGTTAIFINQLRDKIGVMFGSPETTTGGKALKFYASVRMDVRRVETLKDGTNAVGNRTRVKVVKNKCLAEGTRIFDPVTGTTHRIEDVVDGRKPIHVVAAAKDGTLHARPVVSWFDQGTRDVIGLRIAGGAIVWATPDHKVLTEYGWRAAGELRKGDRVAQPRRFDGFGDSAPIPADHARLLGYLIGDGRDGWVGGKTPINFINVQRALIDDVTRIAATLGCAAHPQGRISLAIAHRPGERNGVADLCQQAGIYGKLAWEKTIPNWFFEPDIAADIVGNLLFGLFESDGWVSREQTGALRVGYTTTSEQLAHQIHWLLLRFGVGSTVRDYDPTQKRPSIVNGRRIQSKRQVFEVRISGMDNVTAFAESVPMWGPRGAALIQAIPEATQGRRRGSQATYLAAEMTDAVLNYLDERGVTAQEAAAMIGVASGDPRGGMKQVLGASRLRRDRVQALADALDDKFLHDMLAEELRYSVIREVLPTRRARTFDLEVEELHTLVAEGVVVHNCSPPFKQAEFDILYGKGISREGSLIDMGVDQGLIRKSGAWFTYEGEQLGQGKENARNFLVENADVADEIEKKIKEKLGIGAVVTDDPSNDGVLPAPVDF
Rv3671c inh = Rv3671c serine protease inhibitors, primary screen, biochemical, fluorescence polarization, M. tuberculosis H37Rv; 320,000 compounds, 0.048% hits; P9WHR9; inhibition, % at 5.96 µM; in the data active = inhibition above about 38%;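 also: extracellular domain of Rv3671c used as enzyme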
BJeLR lethal = MLPCN primary cell-based screen for lethality selective to Ras in HRASV12 cells. AID 1554, 2009. BJeLR (HRASV12) viability, CellTiter-Glo ATP luminescence, 48 h. inhibition, % (test concentration not listed). 300,000 compounds, 0.17% hits; in the data active = inhibition above about 50%; inconclusive = no clear call, values can overlap the other calls
Mtb UGM inh = M. tuberculosis UGM enzyme inhibitors, primary screen, biochemical, fluorescence polarization, single point; UDP-galactopyranose mutase (Mycobacterium tuberculosis (strain ATCC 25618 / H37Rv)), …; purified UGM, fluorescence polarization probe displacement; inhibition, % at 10 µM; 320,000 compounds, 0.06% hits; AID 504406, 2011; in the data active = inhibition above about 10%, passing the limit was not always enough; inconclusive = no clear call, values can overlap the other calls
FadD28 FP inh = inhibitors of FadD28 bisubstrate probe binding, primary screen, biochemical, fluorescence polarization, single point; Mycobacterium tuberculosis FadD28 fatty-acid-AMP ligase; inhibition, % at 12.5 µM; 360,000 compounds, 0.22% hits; in the data active = inhibition above about 8.5%, passing the limit was not always enough; inconclusive = no clear call, values can overlap the other calls
PrP 5UTR inh = inhibition of PrP 5' UTR reporter expression; cell-based PrP 5' UTR mRNA reporter, plate reader; inhibition, % (test concentration not listed); 340,000 compounds, 0.35% hits; AID 488862, 2010; in the data active = inhibition above about 52%
GFP chromo cs = counter-screen: blocks GFP chromophore formation, dose response, counter-screen, biochemical, fluorescence, homogeneous | shares compounds with RecA intein inh | cell-free GFP chromophore formation | EC50, µM | 2,100 compounds, 83% hits; call rule not given here
Hits are given with their value; n = inactive; u = inconclusive; x = no result given. A selection: hits, their analogues and other compounds. The true share with any hit is near 1.3%.

SMILES	RecA intein inh	Rv3671c inh	BJeLR lethal	Mtb UGM inh	FadD28 FP inh	PrP 5UTR inh	GFP chromo cs
CCn1nc(/C=C/c2ccccc2)nc2c(=O)n(C)c(=O)nc1-2	79	x	n	x	n	n	0.31
CC1(C(=O)NS(C)(=O)=O)CCN1C(=O)C/C=C/c1ccccc1 (configuration not stated)	x	x	x	x	n	x	x
O=C(NCc1cccc(C(F)(F)F)c1)c1csc([C@H]2C[C@H](O)[C@@H](CO)O2)n1	x	x	x	x	n	x	x
O=C(O)c1ccc(-n2[nH]c3c(c2=O)CCCC3)cc1	n	n	n	n	n	n	x
O=c1cc(N=Nc2ccc(Cl)cc2)[nH]c(=O)[nH]1	88	n	n	n	n	n	u
CCCCN(c1nc2ccccc2nc1Cl)S(=O)(=O)c1ccc(C)cc1	n	n	n	n	n	n	x
CCNC(=O)C1(C)CCN(Cc2ccc(C#N)cc2)C1 (configuration not stated)	x	x	x	x	n	x	x
Nc1cccc2c(O)cccc12	56	n	n	n	n	n	37
Cc1ccc2oc(-c3ccccc3C(=O)O)cc(=O)c2c1	n	n	n	n	n	n	x
COc1cc(/C=C2\C(=O)N(c3ccc(NC(C)=O)cc3)N=C2c2ccccc2)ccc1O	83	n	x	n	n	n	n
Cc1cc(O)ccc1C1(c2ccc(O)cc2C)OC(=O)c2ccccc21	n	n	n	n	n	n	x
O=C1c2cc(F)ccc2-n2c1nc1ccccc1c2=O	94.3	n	n	n	n	n	n
O=[N+]([O-])c1ccc(O)c(/C=N/n2cnc3ccccc32)c1	n	n	n	n	n	n	x
COC(=O)Cc1[nH]nc2c1C(c1ccc(O)c(OC)c1)C(C#N)=C(N)O2 (configuration not stated)	76.8	n	n	n	n	n	30.9
Cc1ccccc1Oc1ccc2c(c1)[C@@H]1C[C@H](N(C)C(=O)c3ccc(C#N)cc3)[C@H]([C@H](C)O)C(=O)N1CC2	x	x	x	x	n	n	x
Cc1ccsc1C=Nc1ccc(O)cc1	78	n	n	n	n	n	36
COC(=O)c1ccc(CC2(C)C(=O)Nc3ccc(-c4cccc(C(F)(F)F)c4)cc32)o1 (configuration not stated)	x	x	x	x	n	x	x
CCOC(=O)CS(=O)(=O)c1nc(-c2ccc(F)cc2)cc(C(F)(F)F)n1	74	n	n	n	n	n	6
C[C@@H]1CC[C@H](O)/C=C/C(=O)O[C@H](C)CC[C@H](O)/C=C/C(=O)O1	n	n	n	n	n	n	x
CCc1nc2ccc(C(=O)NCCCN3CCCC3=O)cn2c1N(C=O)CC	x	x	x	x	n	x	x
CC1CCN(C(=O)c2ccc3c(c2NCCO)C(=O)c2ccccc2C3=O)CC1	n	n	n	n	n	n	x
Cc1[nH]nc2c1[C@@H](c1ccccc1[N+](=O)[O-])C(C#N)=C(N)O2	n	n	n	n	n	n	x
CC1=NNC(=O)C1Oc1ccccc1 (configuration not stated)	96	n	n	n	n	n	1.1
CCOc1ccc(-c2[nH]nc3c2C(c2ccc(O)cc2)C(C#N)=C(N)O3)cc1 (configuration not stated)	63	n	n	n	n	n	15
CC(=O)Nc1cccc(C(=O)N/N=C/c2cccnc2)c1	n	n	n	n	n	n	x
SMILES	RecA intein inh	Rv3671c inh	BJeLR lethal	Mtb UGM inh	FadD28 FP inh	PrP 5UTR inh	GFP chromo cs
C=CCn1c(-c2cccnc2Cl)nc2ccccc21	85.3	n	n	n	n	n	n
COc1ccc(C(C#N)=C2C=C(Cl)C(=NO)C=C2Cl)cc1	x	x	x	x	n	x	x
O=S(=O)(N[C@H]1C[C@@H](NS(=O)(=O)OCC(Cl)(Cl)Cl)C2CCCCC21)OCC(Cl)(Cl)Cl (some centres not stated)	31.6	n	n	n	n	n	n
CC1=CC(=Nc2c(C)n(C)n(-c3ccccc3)c2=O)C=CC1=O	57	n	n	n	x	x	27
CC(=O)NCCn1c(SCC(=O)NCc2ccco2)nc2ccccc2c1=O	66.6	n	n	n	n	n	24.9
COC(=O)CCS(=O)(=O)c1nc(-c2ccccc2)cc(C(F)(F)F)n1	67	n	n	n	n	n	11
CSC1=NSC2=NC(=O)/C(=C/c3coc4ccccc4c3=O)C(=N)N12	x	n	x	n	n	n	x
COC(=O)Cc1[nH]nc2c1C(c1c[nH]c3ccccc13)C(C#N)=C(N)O2 (configuration not stated)	86.5	n	n	n	n	n	n
CSc1ccc(OC2(C)CCN(Cc3ccc4c(c3)OCCO4)C2)cc1 (configuration not stated)	x	x	x	x	n	x	x
OC(c1cc(F)cc(Cl)c1)c1ncc(-c2ccccc2Cl)[nH]1 (configuration not stated)	x	x	x	x	n	x	x
COc1cc(C(c2c(C)[nH][nH]c2=O)c2c(C)[nH][nH]c2=O)ccc1OS(=O)(=O)c1ccccc1	95	n	n	n	n	n	0.44
CCOC(=O)Cc1[nH]nc2c1C(Cc1ccccc1)C(C#N)=C(N)O2 (configuration not stated)	n	n	n	n	n	n	x
Cn1nc(-c2ccccc2)c(N2CCCCC2)cc1=O	n	n	n	n	n	n	x
COc1ccc(OC(F)(F)F)cc1CC1(C)C(=O)Nc2ccc(S(=O)(=O)NC3CCCCC3)cc21 (configuration not stated)	x	x	x	x	n	x	x
CCN1C(=O)[C@@H]2[C@@H]3CN(S(=O)(=O)c4ccc(C)cc4)[C@@H](c4ccccc4Cl)[C@@H]3C(=O)C[C@@H]2C1=O	x	x	x	x	n	x	x
CCOC(=O)c1c(C)oc2c1c(C=NCCC(=O)O)c(O)c1ccccc12	34	n	n	n	n	n	34
Cn1c(Oc2cccnc2CN2CCCC2)nc2cc(-c3cccc(C(F)(F)F)c3)sc2c1=O	x	x	x	x	n	x	x
COc1ccc(C(CC(=O)O)c2cc(OC)c(OC)c(OC)c2)cc1OC (configuration not stated)	x	x	x	x	n	n	x
CCOC(=O)CCS(=O)(=O)c1nc(-c2ccccc2)cc(C(F)(F)F)n1	78	n	n	n	n	n	7.2
COc1ccccc1N(C(=O)CCl)c1cn(C(C)=O)c2ccccc12	51	n	65	n	n	n	23
CCc1cc(=O)oc2cc(OC(C)C(=O)N3CC[C@@]4(O)CCCC[C@H]4C3)ccc12 (some centres not stated)	x	x	x	x	n	x	x
COC1(OC)C(/C=C/c2ccc(Cl)cc2)C(C#N)(C#N)C1(OC)OC (configuration not stated)	73	n	n	n	n	n	n
COc1ccc(NC(=O)/C(C#N)=C/c2ccc[nH]2)c(OC)c1	n	n	n	n	n	n	x
COc1ccc(NS(=O)(=O)c2cccc(C(=O)N3CCN(S(=O)(=O)c4ccccc4)CC3)c2)cc1	x	x	x	x	n	n	x
COc1cc(C2C(C#N)=C(N)Oc3n[nH]c(-c4cccnc4)c32)cc(Br)c1O (configuration not stated)	81	n	n	n	n	n	14
N#C[C@H]1[C@H](c2ccccc2)[C@](C#N)(C(=O)c2ccccc2)[C@@H]2C=Cc3ccccc3N21	53.1	x	n	x	x	x	23.1
COC(=O)c1ccc(-n2c(C)cc(C(=O)COC(=O)C3=COCCO3)c2C)cc1	x	n	x	n	n	n	x
COc1ccc(CCNC(=O)CSc2nnc(CNc3ccc(Cl)cc3)o2)cc1OC	n	n	n	n	n	n	x
